# Source: PubChem
# DT40 TDP1 CPT: growth inhibition of DT40 Tdp1-/-;hTDP1 cells with camptothecin (screen for TDP1 inhibitors); Potency, µM (doses to about 46.2 µM), actives largely listed as inhibitors; 12% of 420,000 active; chicken DT40 Tdp1-/-;hTDP1 cells + 20 nM CPT, ATP luminescence, 48 h; AID 686979; further: nearly all actives have a fitted effect of over 55% in size
#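 Chicken DT40 Tdp1-/- cells stably complemented with human TDP1 were seeded at 400 cells/well in medium containing 20 nM camptothecin, exposed to pin-transferred compounds, and grown at 37 °C for at least 48 hr. Viability was read as ATP luminescence.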
# RORgamma inh: blocks mouse ROR gamma transcriptional activity. P51450. Drosophila S2 Gal4-RORgamma UAS-luciferase reporter, 20 h. Potency, µM (doses to about 53.6 µM), usual class: inhibitors. 5.4% of 310,000 active; further: nearly all actives have a fitted effect of over 60% in size
# Target sequence (P51450 whole entry, looked up, the tested form may be a part): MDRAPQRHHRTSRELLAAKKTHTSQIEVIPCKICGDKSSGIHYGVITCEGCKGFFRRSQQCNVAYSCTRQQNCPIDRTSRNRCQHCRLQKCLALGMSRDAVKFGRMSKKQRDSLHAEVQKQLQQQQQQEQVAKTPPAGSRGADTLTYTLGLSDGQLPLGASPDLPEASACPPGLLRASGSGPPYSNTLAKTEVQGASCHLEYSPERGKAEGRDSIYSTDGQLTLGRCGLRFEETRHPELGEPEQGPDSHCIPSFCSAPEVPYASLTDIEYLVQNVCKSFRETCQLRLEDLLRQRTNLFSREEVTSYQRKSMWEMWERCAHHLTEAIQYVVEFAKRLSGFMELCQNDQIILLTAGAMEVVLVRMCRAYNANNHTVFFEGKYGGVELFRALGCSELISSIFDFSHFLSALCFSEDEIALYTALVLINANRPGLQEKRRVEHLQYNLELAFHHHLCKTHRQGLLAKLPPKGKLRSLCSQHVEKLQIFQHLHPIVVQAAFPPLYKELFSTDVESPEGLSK
#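 Luciferase reporter read in Schneider cells carrying Gal4-RORγ (mouse) and UAS-Photinus luciferase; cells given compound 1 h before 700 uM copper sulfate induction, then incubated 20 h at ambient temperature.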
# DT40 TDP1 no CPT: qHTS for Inhibitors of human tyrosyl-DNA phosphodiesterase 1 (TDP1): qHTS in cells in absence of CPT. DT40 Tdp1-/- hTDP1 cells, no CPT, ATP luminescence, 48 h. Potency, µM (highest dose often 46.2 µM), most hits filed as inhibitors. 15% of 420,000 active. AID 686978, 2013; further: nearly all actives have a fitted effect of over 55% in size
#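 Chicken DT40 Tdp1-/- cells complemented with human TDP1, screened without camptothecin (DMSO vehicle only), 400 cells/well. Compounds pin-transferred, cells incubated at 37 °C for at least 48 hr. Growth read as ATP-dependent luminescence (CellTiter-Glo, 30 min at RT).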
# VP16 counter: counter-screen for ROR gamma inhibitors: Gal4-VP16 reporter. Drosophila S2 Gal4-VP16 UAS-luciferase, luminescence, 20 h. Potency, µM (series often up to 53.6 µM), hits mostly inhibitors. 3.5% of 310,000 active. AID 2546;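 further: Gal4-VP16 expression switched on by copper sulfate through the metallothionein promoter; nearly all actives have a fitted effect of over 50% in size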
# LDHA block: LDHA (human) enzyme inhibition; AID 1347041; 0.15% of 480,000 active; purified LDHA, NADH/diaphorase-resazurin fluorescence; stronger effect = lower value; activity change, % (values are at about 110 or 230 µM); in the data active means activity change below about -30%; inconclusive means mostly about -25% to -30%
#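 Remaining NADH was detected by diaphorase (0.133 mg/mL) converting 37 µM resazurin to fluorescent resorufin, read at 0 and 20 minutes. The preceding 5-minute room-temperature reaction used 2 nM LDHA, 0.2 mM sodium pyruvate and 0.06 mM NADH at pH 7.4.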
# IL-1B inflam inh: blocks inflammasome-driven IL-1 beta release. THP-1 LPS/ATP IL-1B secretion, AlphaLISA, 16 h; stronger effect = lower value. activity change, % at 57.5 µM. 4.7% of 360,000 active. AID 743279; in the data active means activity change below about -50%; inconclusive means mostly about -30% to -49%
#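 Secreted IL-1B measured by AlphaLISA bead assay after 16 h compound exposure of THP-1 cells; compounds (final up to 57.5 uM) added 1 h before LPS (250 ng/mL) and ATP (1.25 mM) stimulation; lower signal means less secretion.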
# Numbers stand for hits; - = inactive; ? = inconclusive; . = not tested or not shown; ! = a repeat was not active; [ ] = remark or other dose. This is a sample that favours compounds with a hit; in the whole collection about 18% have one here. Unless noted, the call rests on the fitted dose curve; in most records, active means well fitted curve in the direction sought with a large enough effect; inconclusive means small, poorly fitted or top-dose-only effect, or another doubt; inactive means no such curve, though single readings can be large; an effect the other way counts as inactive or inconclusive.
SMILES,DT40 TDP1 CPT,RORgamma inh,DT40 TDP1 no CPT,VP16 counter,LDHA block,IL-1B inflam inh
CC(N)Cc1cccs1 (stereo unspecified),.,.,.,.,-,.
CC(C)CN1CCCC2(CCN(C(=O)Oc3ccccc3)CC2)C1,-,-,-,-,.,.
CNc1ccc2oc(C[C@@H]3OC4(CC[C@@H]3C)O[C@H](C(C)C(=O)c3ccc[nH]3)[C@H](C)C[C@H]4C)nc2c1C(=O)O (stereo partly specified),.,1.8µM,.,.,.,.
C#Cc1cccc2c1c(C(=O)c1ccc(Cn3c(C)nc4cnccc43)c(F)c1)cn2C(=O)N(C)C,.,-,.,-,.,.
Oc1c(Cl)c(Cl)c(Cl)c(Cl)c1Cl,?,?,20.6µM,?,-,-
COc1cccc(Nc2nc(C(N)Cc3ccc(F)cc3)cs2)n1 (stereo unspecified),18µM,.,8.2µM,.,-,-64
CC(O)(CS(=O)(=O)c1cccc(C(F)(F)F)c1)C(=O)Nc1cccc(C(F)(F)F)c1 (stereo unspecified),?,-,?,-,-,-
C[C@]12CCC3C(CCC4=C(Cl)C(=O)CC[C@@]43C)C1CCC2O (stereo partly specified),.,-,.,-,.,.
CCCCSc1nnc([C@@H](N)Cc2c[nH]c3ccccc23)o1,.,.,.,.,-,.
COc1ccc(CN2C(=O)NC(=O)/C(=C\c3cc(OC)c(OC)c(OC)c3)C2=O)cc1,18µM,-,?,-,-,-
Cc1ccc(O)c([C@H](CCN(C(C)C)C(C)C)c2ccccc2)c1,20.6µM!,?,?,-,-,-
COc1cccc(C(O)c2nc(-c3ccncc3)cs2)c1 (stereo unspecified),23.1µM,.,9.2µM,.,-,-
C[C@H](NC(C)(C)C)C(=O)c1cccc(Cl)c1,.,-,.,-,.,.
O=C(CCN1CCN(CCO)CC1)N1c2ccccc2Sc2ccc(C(F)(F)F)cc21,?,-,23.1µM,-,-,?
CC(C)C[C@H]1CNC(=S)N1CC1CCN(CC2CCC(C(C)(C)C)CC2)CC1 (stereo partly specified),16µM,.,16µM,.,-,-
C=CCOC(C)=O,.,-,.,-,.,.
On1ccccc1=S,0.13µM,.,0.0092µM,.,-,-107
C[C@H](CCC(=O)O)[C@H]1CC[C@H]2[C@H]3C(CC[C@]12C)[C@@]1(C)CC[C@@H](O)C[C@H]1C[C@H]3O (stereo partly specified),-,-,-,-,.,.
CC1C(c2ccc(F)cc2)=[N+]([O-])C(C)(C(=O)c2ccccc2)N1O (stereo unspecified),.,.,.,.,-,.
CN(C)C(=O)Cl,.,-,.,-,.,.
CCOC(=O)C1(c2ccccc2)CCCN(C)CC1 (stereo unspecified),-,.,-,.,.,.
c1cncc(CNCCc2ccc3c(c2)OCO3)c1,-,.,-,.,-,-
COC1CC(OC2CCC3(C)C(CCC4C3CCC3(C)C(C5=CC(=O)OC5)C(OC(C)=O)CC43O)C2)OC(C)C1OC1OC(COC2OC(CO)C(O)C(O)C2O)C(O)C(O)C1O (stereo unspecified),.,-,.,-,.,.
COc1cc(NC(=O)c2cccc3c(-c4cccnc4)coc23)cc(OC)c1OC,3.7µM,.,3.3µM,.,-,-78
Cc1ccc(S(=O)(=O)N2CN3CCN(C3)C2)cc1,16.4µM,-,?,-,-,-
SMILES,DT40 TDP1 CPT,RORgamma inh,DT40 TDP1 no CPT,VP16 counter,LDHA block,IL-1B inflam inh
O=C(NC1CC1)c1cn(Cc2ccccc2)nc1-c1ccccc1,-,.,-,.,-,-
COc1ccc(-c2nn(CCC#N)cc2C(=O)NCc2ccccc2)cc1,-,-,-,-,-,-
Cc1cc(OS(C)(=O)=O)c2c3c(c(=O)oc2c1)CCCC3,.,.,.,.,-,.
Nc1c(C(=O)OC2CCCCC2)c2nc3ccccc3nc2n1CC1CCCO1 (stereo unspecified),?,11µM,16µM,-,-,?
COc1ccc([N+](=O)[O-])cc1,.,.,.,.,-,.
Cc1ccccc1C1CC(=O)Nc2ccc3ccccc3c21 (stereo unspecified),12µM,.,12µM,.,-,.
Cc1cccc(N2CCN(C(=O)CCNS(=O)(=O)c3ccc4c(c3)oc(=O)n4C)CC2)c1C,?,-,16.4µM,-,-,-67.3
COc1ccc(OC)c(NC(=O)Cn2cc(C(=O)c3ccccc3F)c3ccccc32)c1,?,.,23µM,.,-,.
COc1nc(NC2CCCCC2)nc(NC(C)(C)C)n1,?,.,11.6µM,.,-,?
Cc1nn(Cc2ccccc2Cl)c(C)c1C(=O)OCC(=O)NC1CCCC(C)C1C (stereo unspecified),21µM,-,23µM,-,-,-
OC[P+](CO)(CO)CO,.,-,.,-,.,.
O=C(O)c1cc(O)c(O)c(O)c1,0.58µM,10µM!,0.92µM,?,.,.
COc1ccc(CN2CCN(c3ncnc4sc5c(c34)CCCC5)CC2)cc1F,8.2µM,.,5.17µM,.,-,.
COc1cc(C=O)cc2c1OCO2,.,.,.,.,-,.
COc1ccc(-n2nnnc2C(c2ccccc2OC(F)(F)F)N2CCC(n3c(=O)[nH]c4ccccc43)CC2)cc1 (stereo unspecified),20.6µM,.,18.4µM,.,-,.
CC(C)Oc1ccc(C(=O)Nc2ccc3c(c2)CCCN3C(=O)c2cccs2)cc1,12µM,.,6.5µM,.,-,.
O=c1nc(/C=C/c2ccc(Cl)cc2Cl)cc(C(F)(F)F)[nH]1,-,?,?,?,-,-87
C[N+]1(C)[C@@H]2CC(OC(=O)[C@@H](CO)c3ccccc3)C[C@@H]1[C@H]1O[C@H]12 (stereo partly specified),.,-[10 µM],.,-,.,.
COCCN1C(=NCCCOC(C)C)N[C@@H](c2ccccc2)C(C(=O)OC)=C1C,?,-,?,-,-,-
CC/C=C\C/C=C\C/C=C\C/C=C\C/C=C\CCCC(N)=O,.,-,.,-,.,.
CN(CC(=O)Nc1ccccc1-c1ccccc1)C1CCCCC1,23µM,-,?,-,-,-
COc1ccc(N(CC(=O)Nc2cc(OC)ccc2OC)S(C)(=O)=O)cc1,-,?,-,-,-,-
Cc1sc2ncnc(N3CCC(C(=O)Nc4ccc(C#N)c(Cl)c4)CC3)c2c1C,18µM,.,?,.,-,-
CN(C)CCNc1ccc([N+](=O)[O-])c2cccnc12,.,.,.,.,-,.
O=C(CSc1nc2c([nH]c3ccccc32)c(=O)n1-c1ccccc1)c1ccccc1,?,.,?,.,-,.
Cc1o[nH]c(=O)c1C[C@H](N)C(=O)O,-,-,-,-,.,.
c1ccc([Se]c2c(-c3ccccc3)[se]c3ccccc23)cc1,.,-,.,-,.,.
CC(C)(C)c1nc(N2CCN(C(=O)c3ccco3)CC2)c2nnn(Cc3ccccc3Cl)c2n1,?,?,21µM,?,-,-
